Rows were chosen to be rich in hits. Some 0.74% of all compounds tested hit in one or more screens of this group.
PGK inhibitor = T. brucei PGK inhibition. AID 602233. P07378. 380,000 tested, 0.043% active. Potency, µM (series often up to 57.5 µM), for the others: top-dose activity change, negative = inhibition, usual class: inhibitors. PGK/GAPDH coupled, Kinase-Glo luminescence, 60 min; note: % is set by controls: 0 for no effect and ±100 for the full control effect; nearly all actives have a fitted effect of over 60% in size
Target sequence (P07378 whole entry, looked up): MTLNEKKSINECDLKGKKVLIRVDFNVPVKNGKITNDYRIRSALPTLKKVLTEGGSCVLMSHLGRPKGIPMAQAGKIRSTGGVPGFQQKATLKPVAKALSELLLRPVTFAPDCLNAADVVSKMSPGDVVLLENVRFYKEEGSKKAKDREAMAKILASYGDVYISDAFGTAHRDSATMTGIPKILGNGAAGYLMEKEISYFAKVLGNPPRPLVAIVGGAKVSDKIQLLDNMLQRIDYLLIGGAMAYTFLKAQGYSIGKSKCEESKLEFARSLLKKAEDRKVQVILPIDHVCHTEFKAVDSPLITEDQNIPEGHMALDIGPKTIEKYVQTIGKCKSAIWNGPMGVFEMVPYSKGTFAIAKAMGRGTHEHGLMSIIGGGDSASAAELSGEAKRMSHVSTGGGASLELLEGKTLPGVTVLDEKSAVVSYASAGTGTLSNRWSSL
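Recombinant glycosomal PGK reaction used 1,3-bisphosphoglycerate generated in-well by GAPDH (100nM final) in 100mM TEA pH 7.6, 5mM MgCl2, 0.01% Tween-20. After 60 minutes at room temperature, ATP was read by Kinase-Glo Plus luminescence end-point.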
BLM inh-1 = inhibitors of human Bloom syndrome helicase BLM; AID 2528; Potency, µM (top dose mostly 56.1 µM), inactives show at the highest dose activity change, negative = inhibition, most hits filed as inhibitors; recombinant BLM DNA unwinding, fluorescence dequenching; 350,000 tested, 0.2% active;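 note: plate controls were vehicle for no effect and no enzyme for full effect; nearly all actives have a fitted effect of over 35% in size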
RECQ1 inh-1 = RECQ1 (human) helicase inhibition; P46063; RECQ1 DNA unwinding, red fluorescence kinetic read; Potency, µM (titrated, usually from 57.3 µM), without a hit: top-dose activity, negative = inhibition, actives largely listed as inhibitors; 240,000 tested, 0.54% active; AID 2549;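 note: plate controls were vehicle for no effect and no enzyme for full effect; nearly all actives have a fitted effect of over 30% in size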
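50 nM RECQ1T1 preincubated 15 min with compound in Tris pH 8.0 buffer with MgCl2, DTT, Tween-20 and 2.5 ug/ml poly(dI-dC); started with 200 nM TAMRA/BHQ-2 forked duplex and 2 mM ATP. Unwinding read as fluorescence (525/598 nm), two reads 2 h apart.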
FEN1 inh-1 = blocks human flap endonuclease 1. P39748. Potency, µM (highest dose often 114 µM), for inactives: at the top dose activity change, negative = inhibition, usual class: inhibitors. Recombinant FEN1 flap cleavage, fluorescence, 15 min. 390,000 tested, 0.35% active; note: % is set by controls: 0 for no effect and ±100 for the full control effect; nearly all actives have a fitted effect of over 65% in size
Target sequence (P39748 whole entry, looked up): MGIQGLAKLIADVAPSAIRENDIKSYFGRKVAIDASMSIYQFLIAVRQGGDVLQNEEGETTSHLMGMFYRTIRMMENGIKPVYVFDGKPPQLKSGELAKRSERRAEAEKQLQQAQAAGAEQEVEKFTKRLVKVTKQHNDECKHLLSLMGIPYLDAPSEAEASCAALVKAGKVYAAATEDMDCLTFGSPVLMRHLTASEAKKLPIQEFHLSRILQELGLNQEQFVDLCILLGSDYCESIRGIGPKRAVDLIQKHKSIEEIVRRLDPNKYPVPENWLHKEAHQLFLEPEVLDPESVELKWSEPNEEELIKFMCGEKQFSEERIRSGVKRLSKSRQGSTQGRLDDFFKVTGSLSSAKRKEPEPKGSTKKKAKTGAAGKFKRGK
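Nuclease activity of 10 nM FEN1 was measured after 15 min of room-temperature exposure to titrated compounds, by adding 50 nM flap substrate and reading plates at 0 and 15 min.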
APEX1 inh = blocks human APE1 abasic DNA cleavage | Potency, µM (doses to about 65.8 µM), without a hit: at the top dose activity change, negative = inhibition, usual class: inhibitors | P27695 | 350,000 tested, 0.35% active | recombinant APE1, TAMRA/BHQ-2 abasic DNA cleavage fluorescence;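 note: plate controls were vehicle for no effect and reference inhibitor for full effect; nearly all actives have a fitted effect of over 55% in size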
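Substrate: short duplex with […] THF abasic site, 5'-TAMRA and 3'-BHQ-2, 50 nM final. APE1 at 0.75 nM, preincubated 15 min RT with compound. Fluorescence increase from first to third read measured activity.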
BLM inh-2 = BLM (human) helicase inhibition, confirmation | Potency, µM, for the others: max response, negative = inhibition, most hits filed as inhibitors | BLM DNA unwinding, fluorescence quenching, biochemical | shares compounds with BLM inh-1 | AID 2585 | 220 tested, 40% active;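 note: strand separation dequenches TAMRA so unwinding raises red fluorescence; series mostly up to about 69 µM; % is set by controls: 0 for no effect and ±100 for the full control effect; nearly all actives have a fitted effect of over 45% in size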
RECQ1 conf = confirmation of human RECQ1 helicase inhibitors | shares compounds with RECQ1 inh-1 | RECQ1 helicase DNA unwinding, fluorescence | Potency, µM (highest dose often 229 µM), inactives show at the top dose activity change, negative = inhibition, actives largely listed as inhibitors | 610 tested, 28% active | AID 2708; note: % is set by controls: 0 for no effect and ±100 for the full control effect; nearly all actives have a fitted effect of over 45% in size
RECQ1 ADP FP = ADP displacement flagged in RECQ1 inhibitor counter-screen; 530 tested, 27% active; ADP fluorescence polarization displacement counterscreen; shares compounds with RECQ1 inh-1; Potency, µM (highest dose often 228 µM), inactives show top-dose activity change, negative = inhibition, usual class: inhibitors; AID 2711; note: % is set by controls: 0 for no effect and ±100 for the full control effect; nearly all actives have a fitted effect of over 45% in size
RECQ1 inh-2 = confirmation of human RECQ1 helicase inhibitors. recombinant RECQ1 DNA unwinding, red fluorescence. AID 504841. Potency, µM (doses to about 119 µM), for inactives: at the top dose activity, negative = inhibition, usual class: inhibitors. shares compounds with RECQ1 inh-1. 1,100 tested, 15% active; note: % is set by controls: 0 for no effect and ±100 for the full control effect; nearly all actives have a fitted effect of over 50% in size
FEN1 inh-2 = confirmation of human FEN1 inhibitors; Potency, µM, usual class: inhibitors; FEN1 flap cleavage, TAMRA/BHQ2 fluorogenic DNA substrate; AID 720498; shares compounds with FEN1 inh-1; 880 tested, 79% active; note: nearly all actives have a fitted effect of over 60% in size
Active calls of the source: *; i = inactive; ? = inconclusive; · = no result given; [ ] = remark or other dose. Calls come from the whole dose curve; as a rule, active = well fitted curve in the direction sought with a large enough effect; inconclusive = small, poorly fitted or top-dose-only effect, or another doubt; inactive = no such curve, though single readings can be large; an effect the other way counts as inactive or inconclusive. Potency is the fitted concentration of half-maximal effect.

SMILES | PGK inhibitor | BLM inh-1 | RECQ1 inh-1 | FEN1 inh-1 | APEX1 inh | RECQ1 conf | RECQ1 inh-2 | others
Cc1cc(C(=O)CSc2nnc(-c3cccnc3)n2-c2ccccc2F)c(C)n1CC1CCCO1 (stereo not given) | -10% | -7% | 35µM* | -7% | ? | · | -1%
COCCCNC(=O)c1cccn2c(=O)c3cc4ccccc4cc3nc12 | -10% | 1% | -1% | ? | ? | · | · | FEN1 inh-2=?
Cc1ccc2oc(=O)c3cc(C(=O)NCCCN4CCCCCC4)sc3c2c1 | 6% | 59% | · | ? | -29% | · | · | FEN1 inh-2=?
Cc1ccc(-c2nc3c(c(=O)[nH]c(=O)n3Cc3ccccc3)n2C)o1 | 5% | ? | 14µM* | 1% | 22µM* | ? | ?
CCOc1ccc(N(C(=O)c2snc(C(N)=O)c2N)C(C(=O)NCC2CCCO2)c2ccc(C)o2)cc1 (stereo not given) | 1% | -5% | · | -1% | 57% | · | ·
CCN1C(=O)/C(=C\N(C(C)=O)c2ccccc2)OC1=S | · | 0% | 3% | -3% | 1% | · | ·
CNC(=S)Nc1ccc(OCc2ccccc2)cc1 | i | -4% | i | -12% | 5% | · | ·
O=C(c1ccc(OCCN2CCCCC2)cc1)c1c(-c2ccc(O)cc2)sc2cc(O)ccc12 | -5% | -4% | ? | -2% | 21% | · | -7%
Cc1ccc(-n2c(Cc3cccn3C)nnc2SCC(N)=O)cc1 | -11% | 0% | i | 7% | 0% | · | ·
Cc1ccc(N2C(=O)C3C(C2=O)C(C(=O)c2ccc(Cl)cc2)N2CCCC32)cc1 (stereo not given) | -7% | -3% | 25µM* | 3% | 10% | · | -28%
COc1ccc(NC(=O)CSc2nnc(Cc3cccn3C)n2-c2ccc(OC)cc2)cc1 | -6% | -4% | 1% | 3% | -4% | · | ·
O=C(O)COc1ccc(/C=N/NC(=O)c2ccc(-c3csc(Nc4ccc(Cl)cc4)n3)cc2)cc1 | ? | 3.5µM* | 11µM* | ? | 3.5µM* | 7.1µM* | · | BLM inh-2=8.1µM*;RECQ1 ADP FP=?;FEN1 inh-2=30*
CCn1c(SC(C)C(=O)O)nc2sc3c(c2c1=O)CCC3 (stereo not given) | -16% | -10% | ? | -19% | ? | · | ?
CCNC(=O)COC(=O)c1cc(-c2ccco2)nc2ccccc12 | -23% | ? | 28µM* | ? | 25µM* | · | ?
COc1cc(C2CC(=O)N3CN(Cc4ccco4)CSC3=C2C#N)ccc1OCc1ccccc1 (stereo not given) | -6% | -23% | ? | ? | 7% | · | -7%
CN1CCN(c2ccc(Nc3c4ccccc4nc4ccccc34)cc2)CC1 | · | 20µM* | 13µM* | · | 22µM* | 11µM* | · | BLM inh-2=32µM*;RECQ1 ADP FP=35µM*;FEN1 inh-2=19*
O=C(Nc1cc2c(oc1=O)CCCC2=O)c1ccc(Cl)cc1 | ? | ? | 14µM* | 56µM* | ? | 14µM* | · | RECQ1 ADP FP=?
CC1CCN(CCCNC(=O)c2cc3c(Cl)nc4ccccc4c3s2)CC1 | · | 134% | 34% | ? | -10% | · | · | FEN1 inh-2=?
O=C(O)c1ccc(S(=O)(=O)/N=C2\C=C(Nc3ccccc3F)C(=O)c3ccccc32)cc1 | ? | 8.9µM* | · | 45µM* | 17% | · | · | BLM inh-2=16µM*;FEN1 inh-2=?
CCCCN(CCCC)c1ccc(/C=C/c2ccnc3ccccc23)cc1 | · | · | · | 0% | · | · | ·
O=C(CSc1nc2ccccc2n1CCc1ccccc1)c1ccc(O)c(O)c1 | 7.9µM* | 11µM* | 7.1µM* | 56µM* | 0.89µM* | 45µM* | ? | BLM inh-2=19µM*;FEN1 inh-2=67*
O=C(O)c1cccc(-n2cccc2/C=C2/NC(=O)N(c3ccc(Cl)cc3)C2=O)c1 | 3.2µM* | 3.5µM* | 32µM* | 20µM* | 2µM* | ? | · | BLM inh-2=14µM*;FEN1 inh-2=21*
Cc1ccc(NS(=O)(=O)c2ccc(NC(=O)c3cccc(NC(=O)C(C)C)c3)cc2)cc1 | -4% | -11% | ? | -20% | -3% | · | -17%
O=C(O)CN=C1CC(c2ccccc2)CC(=O)/C1=C(/O)CCCN1C(=O)c2ccccc2C1=O (stereo not given) | -8% | 1% | i | -5% | -10% | ? | · | RECQ1 ADP FP=6%
CCCOC(=O)c1cc(-c2ccc(/C=C3/C(=O)N(C)C(=O)C(C#N)=C3C)o2)ccc1Cl | -7% | · | · | 0% | · | · | ·
SMILES | PGK inhibitor | BLM inh-1 | RECQ1 inh-1 | FEN1 inh-1 | APEX1 inh | RECQ1 conf | RECQ1 inh-2 | others
COc1cccc(CN2CCN(C(=O)c3cccc(OC)c3)CC2)c1 | 0% | -5% | · | 11% | 37% | · | ·
CCCN=C1CC(C)(C)CC(=O)/C1=C(/O)CCCN1C(=O)c2ccccc2C1=O | -8% | -5% | 9% | -3% | 3% | · | ·
COc1ccc(-c2nc3ccccc3nc2-c2ccccc2)cc1OC | -3% | -7% | · | -14% | 15% | · | ·
CN(c1ccccc1)c1ccc(/C=C(\CCC(=O)O)c2nc3ccccc3s2)cc1[N+](=O)[O-] | ? | 22µM* | ? | ? | ? | · | 13µM* | BLM inh-2=36µM*;FEN1 inh-2=67*
COc1ccc(Cn2nnnc2C(c2cccnc2)N2CCN(c3ccc(O)cc3)CC2)cc1 (stereo not given) | · | -2% | 1.3µM* | 1% | 10% | 0%[114 µM] | 0% | RECQ1 ADP FP=8%[91.9 µM]
COc1cc(N=C2C(=O)N3c4c(cccc42)C(C)=CC3(C)C)cc(OC)c1 | i | -1% | -8% | 32% | 0% | · | ·
CC(=O)N1CCOc2ccc(S(=O)(=O)NCC3CCC(C(=O)Nc4ncccc4C)CC3)cc21 (stereo not given) | -7% | 2% | · | -8% | 28% | · | ·
COc1ccc(-n2c(Cc3cccn3C)nnc2SCC(=O)Nc2ccc(C(C)=O)cc2)cc1 | -2% | -7% | 22µM* | -9% | -9% | · | -4%
COc1ccc(C)cc1S(=O)(=O)N1CCc2ccccc2C1 | -8% | -2% | · | -4% | -10% | · | ·
COc1ccc(-n2c(O)c(/C=N/NS(=O)(=O)c3ccc(C)cc3)c3ccccc3c2=O)cc1OC | -1% | -4% | 10µM* | -33% | 3% | · | ?
